Source: PubChem (Sanford-Burnham Center for Chemical Genomics)
In the library only some 28% were active in any assay of this set; here they are far more common.
CYP2C19 activ – cytochrome P450 2C19 (human) activation; 96,000 tested, under 10 active; activation factor at 5 µM; recombinant CYP2C19, luciferin-H EGE luminescence; active compounds read high; 0 = fully inhibited enzyme, 1 = untreated enzyme;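 active = activation factor of at least 2 at 5 µM in the primary screen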;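 also: 0 = wells with 2.5 mM tranylcypromine and 1 = vehicle-only wells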
Target sequence (P33261 whole entry, looked up): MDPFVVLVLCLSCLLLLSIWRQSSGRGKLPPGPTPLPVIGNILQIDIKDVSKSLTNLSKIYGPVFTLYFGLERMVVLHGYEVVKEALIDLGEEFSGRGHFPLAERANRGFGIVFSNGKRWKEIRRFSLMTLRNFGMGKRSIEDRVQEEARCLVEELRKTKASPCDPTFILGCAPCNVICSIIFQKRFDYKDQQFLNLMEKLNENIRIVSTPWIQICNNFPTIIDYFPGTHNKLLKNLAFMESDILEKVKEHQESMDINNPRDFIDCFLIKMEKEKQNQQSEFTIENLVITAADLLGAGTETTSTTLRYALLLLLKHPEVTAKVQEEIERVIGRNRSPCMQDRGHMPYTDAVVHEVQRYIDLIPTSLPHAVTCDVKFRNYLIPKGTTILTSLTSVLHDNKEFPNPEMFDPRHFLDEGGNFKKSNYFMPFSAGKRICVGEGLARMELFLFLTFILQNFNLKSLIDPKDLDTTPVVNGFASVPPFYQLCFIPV
CD11b adhes enh – CD11b/CD18-fibrinogen binding enhancement. K562 CD11b/CD18 adhesion to fibrinogen, ATPlite luminescence. activation, % at 10 µM. 0.07% of 93,000 active. AID 1499;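 active = 10 µM primary screen giving 50% or more activity, confirmed by 40% or more on retest at that dose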
CD11b adhes inh – blocks human CD11b/CD18 adhesion to fibrinogen. K562 CD11b/CD18 adhesion to fibrinogen, ATPlite luminescence; Mn2+ added to activate the integrin. inhibition, % at 10 µM. 0.54% of 93,000 active. AID 1497;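 active = primary inhibition of 50% or more at 10 µM, then 40% or more on retest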
CYP2C9 inh – human CYP2C9 inhibition; P11712; 20% of 96,000 active; inhibition, % at 5 µM; CYP2C9 Supersomes, luciferin-H conversion, luminescence;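 active = blocking of liver enzyme CYP2C9 beyond about 50% at 5 µM, limit read from the data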
CYP2C9 activ – increases human cytochrome P450 2C9 activity | P11712 | recombinant CYP2C9, luciferin-H conversion, luminescence; active compounds read high; factor 1 = untreated enzyme, 0 = blocked | activation factor at 5 µM | 1.4% of 96,000 active | AID 1024;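 active = activation factor of 2 or more for CYP2C9 at a 5 µM dose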;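 also: 0 = sulfaphenazole-blocked wells and 1 = vehicle-only wells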
CYP2C19 inh – inhibitors of human CYP2C19 | CYP2C19 Supersomes, luciferin-H EGE luminescence, 30 min | 21% of 96,000 active | P33261 | inhibition, % at 5 µM;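 active = CYP2C19 inhibition above a set limit at 5 µM in the primary screen, cut at about 50% in these data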;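 also: plate controls were negative control wells for no effect and 2.5 mM tranylcypromine positive control for full effect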
The depositor's hits bear a star.

What do the screens show for `COc1ccc(C2C(C#N)=C(SC)NC3=C2C(=O)CC(C)(C)C3)cc1` (stereo not given)?
CYP2C19 activ: 0.5; CD11b adhes enh: -4; CD11b adhes inh: -6; CYP2C9 inh: 73*; CYP2C9 activ: 0.3; CYP2C19 inh: 50

What do the screens show for `Cc1ccc(NC2CC(=O)N(Cc3ccccc3)C2=O)cc1` (stereo not given)?
CYP2C19 activ: 0.3; CD11b adhes enh: 3; CD11b adhes inh: -3; CYP2C9 inh: -46; CYP2C9 activ: 1.5; CYP2C19 inh: 68*

What do the screens show for `O=C(CNC(=O)c1cnccn1)Nc1ccc(F)c(F)c1F`?
CYP2C19 activ: 0.5; CD11b adhes enh: 1; CD11b adhes inh: -11; CYP2C9 inh: 6; CYP2C9 activ: 0.9; CYP2C19 inh: 46

Results for CCCN1CN(Cc2ccco2)c2nc3ccccc3n2C1 ?
CYP2C19 activ: 0.9; CD11b adhes enh: 2; CD11b adhes inh: 11; CYP2C9 inh: 2; CYP2C9 activ: 1; CYP2C19 inh: 11

Results for COc1cc(NC(=O)C2CCN(S(=O)(=O)c3cnc[nH]3)CC2)cc(OC)c1OC ?
CYP2C19 activ: 0.8; CD11b adhes enh: -3; CD11b adhes inh: -8; CYP2C9 inh: 72*; CYP2C9 activ: 0.3; CYP2C19 inh: 20

How did N#Cc1c(-n2cccc2)cccc1-n1cccc1 do in these assays?
CYP2C19 activ: 0.4; CD11b adhes enh: -3; CD11b adhes inh: -2; CYP2C9 inh: -270; CYP2C9 activ: 3.7*; CYP2C19 inh: 62*

How did COC(C)(C)[C@]12CC(O)(c3ccccc3)ON1[C@H]1CCCCC1N2O (stereo not given in full) do in these assays?
CYP2C19 activ: 0.7; CD11b adhes enh: 0; CD11b adhes inh: -7; CYP2C9 inh: -19; CYP2C9 activ: 1.2; CYP2C19 inh: 30

How did O=C(COC(=O)c1ccc(S(=O)(=O)N2CCCC2)cc1)NCc1ccc(Cl)cc1 do in these assays?
CYP2C19 activ: 0.6; CD11b adhes enh: -3; CD11b adhes inh: -16; CYP2C9 inh: 54*; CYP2C9 activ: 0.5; CYP2C19 inh: 45

What do the screens show for `CC(=O)c1ccc(OC(=O)N(c2ccccc2)c2ccccc2)cc1`?
CYP2C19 activ: 0.4; CD11b adhes enh: 3; CD11b adhes inh: -1; CYP2C9 inh: 70*; CYP2C9 activ: 0.3; CYP2C19 inh: 56*

Results for Cc1cc(C)n(-c2nc(SCC(=O)NCC3CCCO3)c3c4c(sc3n2)CCCC4)n1 (stereo not given) ?
CYP2C19 activ: 0.4; CD11b adhes enh: 0; CD11b adhes inh: 5; CYP2C9 inh: 85*; CYP2C9 activ: 0.2; CYP2C19 inh: 63*

Results for CC1(C)CC2(CCO1)CNC(=O)O2 (stereo not given) ?
CYP2C19 activ: 1.1; CD11b adhes enh: -1; CD11b adhes inh: -6; CYP2C9 inh: 1; CYP2C9 activ: 1; CYP2C19 inh: -10

Results for CCCCOC(=O)C1=C(C)Nc2ncnn2C1c1cccc(OC)c1 (stereo not given) ?
CYP2C19 activ: 0.3; CD11b adhes enh: -2; CD11b adhes inh: -3; CYP2C9 inh: 51*; CYP2C9 activ: 0.5; CYP2C19 inh: 68*

Results for Cc1cc(N2CCCCC2)n2nc(C)c(-c3ccccc3)c2n1 ?
CYP2C19 activ: 0.8; CD11b adhes enh: 4; CD11b adhes inh: 14; CYP2C9 inh: 39; CYP2C9 activ: 0.6; CYP2C19 inh: 16

How did O=C(Nc1ccccc1C(=O)N1CCOCC1)c1ccncc1 do in these assays?
CYP2C19 activ: 1.1; CD11b adhes enh: 5; CD11b adhes inh: -16; CYP2C9 inh: -9; CYP2C9 activ: 1.1; CYP2C19 inh: -10

Results for COCC(=O)N/N=C(\C)CC(=O)Nc1ccccc1C(N)=O ?
CYP2C19 activ: 0.8; CYP2C9 inh: 0; CYP2C9 activ: 1; CYP2C19 inh: 21

How did Cc1ccc(S(=O)(=O)[N-]c2nc3ccccc3nc2-n2cc[n+](CCC(C)C)c2)cc1 do in these assays?
CYP2C19 activ: 0.4; CD11b adhes enh: 1; CD11b adhes inh: -16; CYP2C9 inh: 94*; CYP2C9 activ: 0.1; CYP2C19 inh: 56*

How did COC(=O)C1=C(NC(=O)CCCCl)CCS1 do in these assays?
CD11b adhes enh: -2; CD11b adhes inh: 1

How did COc1ccccc1CNC(=O)CSc1nc2nc(C)cc(C)n2n1 do in these assays?
CYP2C19 activ: 1.1; CYP2C9 inh: -32; CYP2C9 activ: 1.3; CYP2C19 inh: -7
